rTrxR1 inhibitor: qHTS Assay for Inhibitors of Mammalian Selenoprotein Thioredoxin Reductase 1 (TrxR1): qHTS; Thioredoxin reductase 1, cytoplasmic (Rattus norvegicus), O89049; recombinant rTrxR1, NADPH fluorescence consumption, selenite substrate; Potency, µM (series often up to 114 µM), without a hit: top-dose activity change, negative = inhibition, usual class: inhibitors; hit rate 1% among 390,000; also: % is scaled to controls: 0 for no effect and ±100 for the full control effect; nearly all actives have a fitted effect of over 65% in size
Target sequence (O89049 whole entry, looked up): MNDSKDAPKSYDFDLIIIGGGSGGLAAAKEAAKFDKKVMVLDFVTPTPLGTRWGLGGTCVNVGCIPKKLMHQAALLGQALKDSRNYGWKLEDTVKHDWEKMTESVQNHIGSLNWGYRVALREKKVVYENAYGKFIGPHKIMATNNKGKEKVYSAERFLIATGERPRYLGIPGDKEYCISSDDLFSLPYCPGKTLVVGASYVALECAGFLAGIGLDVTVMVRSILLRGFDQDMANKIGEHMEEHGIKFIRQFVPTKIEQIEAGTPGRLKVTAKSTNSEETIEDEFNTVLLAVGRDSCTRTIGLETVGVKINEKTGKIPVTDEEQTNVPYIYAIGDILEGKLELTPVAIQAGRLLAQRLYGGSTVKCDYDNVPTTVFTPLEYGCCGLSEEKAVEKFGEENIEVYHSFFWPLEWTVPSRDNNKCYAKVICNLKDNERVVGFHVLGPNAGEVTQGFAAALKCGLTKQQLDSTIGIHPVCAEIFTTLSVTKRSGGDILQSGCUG
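Rat TrxR1 (90 nM in the dispensed reagent) was pre-reduced with 400 uM NADPH for 5 min at room temperature, then incubated with compound for 15 min. After 400 uM selenite was added, NADPH fluorescence (Ex 340/Em 450 nm) was followed for 8 min.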
Vif-APOBEC3F blk: qHTS for Inhibitors of Vif-A3F Interactions: qHTS | hit rate 0.2% among 390,000 | HeLa A3F-eYFP + Vif (tagged APOBEC3F with the HIV-1 protein that degrades it), YFP fluorescence increase | Potency, µM (titrated, usually from 46.1 µM), without a hit: at the top dose activity, negative = active; also: % of control where 0% means no effect; nearly all actives have a fitted effect of over 65% in size
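HeLa cells stably expressing A3F-eYFP plus Vif, plated and incubated overnight at 37 deg C, then exposed to compounds overnight at 37 deg C. Blocked degradation read as raised yellow fluorescence (Ex 488/Em 500-530).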
VDR inh: Inhibitors of the vitamin D receptor (VDR): qHTS. Vitamin D3 receptor (Homo sapiens), P11473. hit rate 0.93% among 400,000. Potency, µM, without a hit: max response, negative = inhibition, actives largely listed as inhibitors. VDR-SRC2-3 peptide fluorescence polarization, 2 h. AID 504847, 2011; also: % is scaled to controls: 0 for no effect and ±100 for the full control effect
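Reagent solutions, kept cold and dark, are dispensed first; compounds are then pinned in at 23 nl, plates briefly spun, and incubated 2 h at ambient temperature. Inhibition of VDR–SRC2-3 peptide binding is read by fluorescence polarization.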
Vif-APOBEC3G blk: qHTS for Inhibitors of Vif-A3G Interactions: qHTS; DNA dC->dU-editing enzyme APOBEC-3G (Homo sapiens), Q9HC16; HeLa A3G-eYFP + Vif (tagged APOBEC3G with the HIV-1 protein that degrades it), YFP fluorescence, overnight; Potency, µM (titrated, usually from 46.1 µM), inactives show at the highest dose activity, negative = active, actives largely listed as inhibitors; hit rate 0.076% among 410,000; AID 602310, 2012; also: % is scaled to controls: 0 for no effect and ±100 for the full control effect; nearly all actives have a fitted effect of over 60% in size
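Read-out is eYFP fluorescence (Ex 488/Em 500-530) from Vif-expressing HeLa A3G-eYFP cells; more signal means A3G escaped Vif-mediated degradation. Cells plated overnight, compound pinned in, incubated overnight at 37 deg C.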
TrxR1 substrate: qHTS Assay for Substrates of Mammalian Selenoprotein Thioredoxin Reductase 1 (TrxR1): qHTS; hit rate 0.01% among 390,000; Potency, µM (top dose mostly 114 µM), without a hit: top-dose activity change, negative = substrate turnover; purified TrxR1 substrate turnover, NADPH consumption readout; also: % is scaled to controls: 0 for no effect and ±100 for the full control effect; nearly all actives have a fitted effect of over 50% in size
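Rat TrxR1, dispensed at 90 nM, was prereduced with 400 uM NADPH (final) for 5 min at ~22 deg C, then incubated with compound 15 min before 400 uM selenite. A first-read NADPH fluorescence drop versus no-compound background flagged substrates.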
* marks the source's active call; other numbers are inactive results; u = inconclusive; x = no result given; ! = a repeat was not active; [ ] = another dose, or the depositor's remark. Rows were chosen to be rich in hits. Some 1.8% of all compounds tested hit in one or more screens of this group. Calls follow the shape of the dose curve; as a rule, active = well fitted curve in the direction sought with a large enough effect; inconclusive = small, poorly fitted or top-dose-only effect, or another doubt; inactive = no such curve, though single readings can be large; an effect the other way counts as inactive or inconclusive. Potency is read from the fitted curve at half-maximal effect.

SMILES	rTrxR1 inhibitor	Vif-APOBEC3F blk	VDR inh	Vif-APOBEC3G blk	TrxR1 substrate
CC(=O)N1N=C2/C(=C/c3ccccc3)CCCC2C1c1ccccc1 (centres undefined)	11.7%[57.1 µM]	-12.1%	70.8µM*	0.0%	3.6%[57.1 µM]
COc1ccc2c(C)cc(SCC#N)nc2c1	8.3%	22.4µM*	3.5%	u	-5.1%
O=C1C=CC(=Nc2ccc(F)cc2)O1	7.08µM*	u	79.4µM*	-4.2%	0.5%
CSc1cccc(NC(=O)/C=C/c2ccco2)c1	14.1µM*	-5.4%	-25.7%	0.9%	-9.3%[57.1 µM]
COc1ccc(OC)c(-c2ccc(C(=O)O)o2)c1	x	x	-24.9%	x	x
COC(=O)C1=C(C)NC(=S)NC1c1ccc(-c2cc(Cl)ccc2Cl)o1 (centres undefined)	31.6µM*	u	u	2.5%	2.9%
N#CC1=C(S)N(c2ccccc2)C2(CCCCC2)NC1=O	-20.9%	1.9%	35.5µM*	-0.2%	-1.9%
O=C(O)C1=C(CSc2nnnn2CS(=O)(=O)O)CS[C@@H]2[C@H](NC(=O)[C@H](O)c3ccccc3)C(=O)N12	x	x	39.8µM*	x	x
Nc1ncnc2c1nc(Sc1ccc(Cl)cc1)n2[C@H]1OC2COP(=O)(O)O[C@H]2[C@@H]1O (some centres undefined)	6.8%	x	x	x	2.7%
CCOC(=O)c1sc(=S)n(-c2ccc(F)c(F)c2)c1N	4.5%	-6.3%	89.1µM*	-0.2%	0.1%
CN1/C(=C\C(=O)c2cccnc2)C(C)(C)c2ccccc21	-3.3%	5.4%	-15.6%	-5.1%	-6.3%
Cc1cc2ccccn2c1C(=O)c1cccc([N+](=O)[O-])c1	22.7%[57.1 µM]	1.4%	-3.9%	1.9%	11.5%[57.1 µM]
Cc1sc2ccccc2[n+]1CC(=O)c1ccc(F)cc1	20.3%	x	x	-0.4%	7.1%
CCOc1ccc(CCNC(=O)COC(=O)/C=C/c2ccco2)cc1OCC	u	-3.4%	14.7%	-14.9%	-6.7%
COC(=O)c1cc(C)nc(Nc2nc(C(N)Cc3ccc(F)cc3)cs2)n1 (centres undefined)	x	x	x	0.8%	x
COc1cccc(/C=C2/SC(=S)N(CC(=O)Nc3nccs3)C2=O)c1	10.5%	x	0.1%	1.7%	-1.8%
CCOC(=O)CNc1nnc(SCC(=O)OCC)[nH]c1=O	10µM*	-7.4%	39.8µM*	-28.8%	5.7%
CCSc1nc(-c2ccco2)ccc1C#N	7.94µM*	x	-4.6%	-12.1%	15.6%
COc1cc(/C=C(\C#N)C(=O)N2CCOCC2)cc(Br)c1O	-4.5%	-1.0%	7.5%	-2.3%	-4.8%
CCOC(=O)c1cnc(N2CCN(c3ccc(C)cc3C)CC2)c2ccccc12	13.8%[57.1 µM]	-0.1%	6.3%	2.1%	2.8%[57.1 µM]
S=Cc1ccc(/C=C/c2ccnc3ccccc23)cc1	5.9%	x	x	3.5%	-2.6%
O=C(Cc1ccc(Br)cc1)Nc1cccc(S(=O)(=O)N2CCOCC2)c1	1.9%	4.8%	5.7%	-0.4%	-1.3%
Cc1ccc2cc(C3CC(c4ccco4)=NN3S(C)(=O)=O)c(Cl)nc2c1 (centres undefined)	79.4µM*	u	-1.9%	-6.9%	-3.5%
CCOc1cc(CN2CCCCC2)ccc1OC	-3.5%	-1.5%	-18.2%	1.5%	-7.3%
Cc1ccc(NC(=O)C2CCCN(c3cnccn3)C2)cc1Cl (centres undefined)	5.8%	0.0%	11.7%	1.7%	1.4%
SMILES	rTrxR1 inhibitor	Vif-APOBEC3F blk	VDR inh	Vif-APOBEC3G blk	TrxR1 substrate
COc1ccc(NC(=S)Nc2nc(CC(=O)Nc3ccccc3OC)cs2)cc1	1µM*	-3.2%	-8.5%	3.2%	0.3%
COc1ccc2c(Sc3ccc(Cl)cc3)c(C(=O)N3CCCCC3)[nH]c2c1	6.7%	5.7%	4.2%	-5.8%	2.5%
O=C1S/C(=C\c2ccc(N3CCOCC3)o2)C(=O)N1Cc1ccc(F)cc1	2.51µM*	u	u	u	-11.0%[57.1 µM]
C[N+](C)(C)CCC(=O)N1C/C(=C/c2ccccc2)C(=O)/C(=C\c2ccccc2)C1	-73.3%[57.1 µM]	u	79.4µM*	7.94µM*	3.5%[11.4 µM]
CC(C)(C)n1ncc2c(=O)n(Cc3ccc(F)c(C(F)(F)F)c3)cnc21	8.6%	x	x	-1.0%	-6.3%
COc1ccc2c(=O)c3c(=O)n(Cc4ccco4)c(-c4ccco4)nc3oc2c1	14.1µM*	-13.9%	-15.0%	-15.3%	-2.3%
O=c1c(C(c2c(O)nc3n(c2=O)CCS3)c2cccc3ccccc23)c(O)nc2n1CCS2	11.2µM*	-5.1%	u	0.8%	-8.2%
CCc1ccc(OCC(=O)c2c(O)c3ccccc3oc2=O)cc1	-28.8%	2.5%	-16.5%	0.1%	-10.8%
CC(=O)NC(C)c1cc(Cl)c2cccnc2c1O (centres undefined)	13.1%	u	8.6%	u	-2.3%
O=C(N/C(C(=O)N1CCOCC1)=C(\Sc1ncccn1)c1ccccc1)c1ccccc1	50.1µM*	-8.3%	-11.9%	-2.3%	-3.9%
Cc1cc2n(n1)SC(Nc1cccc3ccccc13)N2 (centres undefined)	-18.9%	-4.0%	-10.6%	-0.7%	6.0%
FC(F)Oc1ccc(NC(=S)NNc2ccnc3cc(Cl)ccc23)cc1	8.2%	u	35.5µM*	5.8%	-3.6%
CCOC(=O)C1CCN(C(c2ccc(OCC)cc2)c2c(O)cc(C)n(CCOC)c2=O)CC1 (centres undefined)	25.1µM*	-0.2%	u	-2.3%	-3.1%[57.1 µM]
COCCn1c(SCC(=O)c2c[nH]c3ccccc23)nnc1-c1ccncc1	-2.4%[57.1 µM]	-6.2%	-8.9%	-0.3%	6.9%[57.1 µM]
c1ccc(-c2onc(-c3ccco3)c2-c2ccc3c(c2)OCO3)cc1	50.1µM*	0.0%	-9.3%	1.1%	8.2%
Cc1ccc(S(=O)(=O)c2ccc([N+](=O)[O-])cn2)cc1	0.447µM*	-8.5%	25.1µM*	-5.0%	-7.5%
CCS(=O)(=O)c1oc(-c2ccc(F)cc2)nc1S(=O)(=O)c1ccc(Br)cc1	0.562µM*	7.9%	u	u	7.7%
Cc1cc(C)n(C(C[N+](=O)[O-])c2ccc(Cl)cc2)n1 (centres undefined)	5.62µM*	-13.8%	u	-13.9%	3.8%
O=C(O)CCCN1C(=O)/C(=C/C=C/c2ccco2)SC1=S	35.5µM*	-25.2%	-0.1%	-4.5%	-22.9%
CCc1ccc2c(c1)C(C)=CC(C)(C)N2	-2.2%	-6.3%	8.7%	-1.1%	23.8%
Oc1c(CN2CCOCC2)cc(CN2CCOCC2)c(O)c1CN1CCOCC1	u	-1.5%	10µM*	2.7%	3.7%[2.29 µM]
CCCCCN(CCCCC)c1ccc(/C=C/c2ccnc3ccccc23)cc1	-19.2%	x	x	u	-16.1%
Cc1cccc(-c2nc(CS(=O)CC(=O)N3CCc4ccccc4C3)c(C)o2)c1 (centres undefined)	12.6µM*	1.5%	-25.1%	-4.4%	10.1%[57.1 µM]

From PubChem BioAssay
